From PubChem BioAssay AID463173 (ICCB-Longwood Screening Facility, Harvard Medical School, 2010) come the findings set out here.

Molecules are shown by their SMILES. About 4,300 (8.3%) of roughly 52,000 compounds were called active. The list comes from a sample in which actives are over-represented; it also holds similar structures and randomly drawn compounds. Values without a mark were called inactive. No stated cut-off is given here; in the data, active means survival mostly below about 52% (no sharp cut-off); inactive means mostly above about 56%.

In this test the test system is DeltatarO mutant. Put plainly: growth inhibition of S. aureus wild type versus tarO mutant, primary screen, teichoic acid synthesis inhibitors, RN4220, OD600 (AID 463173). The conditions noted are these: OD600, 18 h, active compounds read low, screened at 18.75 µg/mL (by protocol).
For `Cc1ccc2nc(-c3ccc(Cl)c(NC(=O)c4cccnc4)c3)oc2c1`, the survival is 126%.
To `COc1cc(NC(=O)CCc2c(C)nn(-c3ccc(N4CCCCC4)nn3)c2C)cc(OC)c1OC` belongs 95%.
Then `COc1ccccc1NC(=O)c1cc(C2CC2)nc2c1c(C)nn2-c1ccc(C)cc1`, with 98%; and `Cc1nn(CC(=O)NCc2ccc(N(C)C)cc2)c(=O)c2nn(-c3ccccc3)c(C)c12`, with 83%; and `CCN(CC)c1cc(C)c2cc(NC(=O)c3ccc(F)cc3Cl)ccc2n1`, with 39% (active).
With `COc1ccc(N2CC(C(=O)Nc3ccccc3-c3nc(-c4ccc(C)cc4)no3)CC2=O)cc1` (configuration not stated), the survival was 54% (active).
Then `Cc1ccc(S(=O)(=O)c2nc(-c3ccc(F)cc3)oc2SCC(=O)c2ccccc2)cc1`, with 47% (active); and `Cc1ccc(-n2nc(CO)c(C(=O)NC(C)c3ccccc3)n2)cc1C` (configuration not stated), with 41% (active).
Consider `COc1ccc(Br)cc1CNC(=O)CCCn1c(=O)c2cccn2c2cccnc21`, for which the survival was 106%.
Regarding `CCN(CC)C(=O)Cn1c(=O)n(-c2ccc(Cl)cc2)c(=O)c2c3c(sc21)CCCCC3`, the survival is 89%.
To `Cc1ccccc1N1CCN(S(=O)(=O)c2ccccc2)CC1` belongs 28% (active); to `CCOC(=O)c1cnc2c(OC)cccc2c1N1CCN(c2ccccc2F)CC1`, 1% (active).
Then `COc1ccc(OC)c(CCNC(=O)c2cc3c(s2)-c2c(C)cccc2OC3)c1`, with 79%; and `CCN1CC=C2C(C#N)=C(N)C(C#N)(C#N)C(C)C2C1` (configuration not stated), with 80%; and `Cc1cc2oc(C(=O)Nc3ccc(S(=O)(=O)N4CCC(C)CC4)cc3)cc(=O)c2cc1C`, with 72%.
With `CCOc1ccc(CCNC(c2nnc(-c3ccccc3)o2)c2ccccc2Cl)cc1OCC` (configuration not stated), the survival is 1% (active).
Then `CC1CCCCN1C(=O)Cn1nnc2c(cnn2-c2ccccc2)c1=O` (configuration not stated), with 79%; and `COc1ccc(CCN=C(N)Nc2nc(C)cc(C)n2)cc1`, with 39% (active); and `O=C(COc1ccc(Cl)cc1)Nc1nnc(S(=O)(=O)N2CCc3ccccc32)s1`, with 6% (active).
For the compound `Cc1cc(=O)oc2ccccc12`, the survival is 83%.
On to `CC(C)c1ccc(NC(=O)CN2C(=O)CCc3cc(S(=O)(=O)N4CCOCC4)ccc32)cc1`, for which the survival is 87%.
To `O=C(CS(=O)(=O)c1cccc2nsnc12)Nc1ccc(F)cc1F` belongs 102%; to `CC(C)(C)C(=O)OCc1cc(=O)n2nc(C3CC3)sc2n1`, 80%.
Then `CCOCCCNC(=O)c1ccc(-n2c(-c3ccccc3)cc3c2CCCC3)cc1`, with 69%; and `O=C(Nc1ccc2nc(-c3ccccc3)[nH]c2c1)c1ccco1`, with 1% (active).
To `CCc1ccc(CN(C(=O)c2nc(SC)ncc2Cl)C2CCS(=O)(=O)C2)cc1` (configuration not stated) belongs 71%; to `COc1ccc(N2CCN(C(=O)Cn3ncc4c3-c3cc(C)ccc3OC4)CC2)cc1`, 122%.
Regarding `COc1ccc(NC(=O)C(NC(=O)Cc2cccs2)c2ccc(OC)cc2)cc1` (configuration not stated), the survival was 137%.
Regarding `Cc1ccc(N2CC(NC(=O)c3ccc(Br)o3)CC2=O)cc1C` (configuration not stated), the survival is 37% (active).
On to `O=C(NCc1ccccc1)c1ccc2c(c1)N(Cc1ccccc1F)C(=O)c1ccccc1S2=O` (configuration not stated), for which the survival was 92%.
In the case of `Cc1ccc(C(=O)Nc2nc3n(n2)C(c2ccccc2)C=C(c2ccccc2)N3)cc1` (configuration not stated), the survival was 57%.
Then `COc1ccc(-c2cc(C(=O)Oc3ccc(Br)cc3)c3ccccc3n2)cc1`, with 48%.
To `COc1ccc(-c2cc(C(F)(F)F)nc(S(C)(=O)=O)n2)cc1` belongs 83%; to `COc1cccc(S(=O)(=O)N2CCN(Cc3ccc4c(c3)OCO4)CC2)c1`, 75%.
Then `CCc1ccc(C2Sc3ccccc3NC3=C2C(=O)c2ccccc23)cc1` (configuration not stated), with 104%; and `CCOc1ccc(-n2c(SCC(=O)N3CCCCCC3)nc3c([nH]c4ccccc43)c2=O)cc1`, with 106%.
Consider `COc1ccccc1NC(=O)Cn1c(=O)n(CC(=O)NCc2ccccc2Cl)c(=O)c2sccc21`, for which the survival was 172%.
Then `CC1=Nc2cc(C(=O)NC3CCC(C)CC3)ccc2Sc2c(C)ccc(C)c21` (configuration not stated), with 73%.
Regarding `O=C(Nc1ccc(S(=O)(=O)N2CCCCC2c2cccnc2)cc1)c1ccc(Br)cc1` (configuration not stated), the survival is 92%.
As to `CC(C)c1ccc2c(c1)-c1ccccc1S(=O)(=O)N2CC(=O)N1CCCCC1`, the survival was 85%.
To `CC(C)N(Cc1ccccc1)C(=O)CCS(=O)(=O)c1cc2c(cc1Cl)NC(=O)CO2` belongs 103%; to `COC(=O)CN1C(=O)CSc2ccc(S(=O)(=O)Nc3cccc(C)c3)cc21`, 101%; to `N#Cc1ccccc1CSc1nnc(-c2ccc(Br)cc2)o1`, 92%.
For `CC(C)C(=O)N1CCC(CN=CC2=C(O)CC(C)(C)CC2=O)CC1`, the survival was 52% (active).
`CCCCn1cc2c(c1-c1ccccc1Br)c(=O)n(C)c(=O)n2C`: the survival is 76%.
Then `COc1ccc(C2=Nn3c([n+](C)c4ccccc43)SC2)cc1`, with 0% (active).
Then `CCOC(=O)c1c(NC(=O)c2ccc(C)c(C)c2)sc2c1CCCCC2`, with 2% (active); and `COc1ccc(C(=O)NCCc2sc(-c3cccc(F)c3)nc2C)cc1`, with 67%.
Then `Cc1ccccc1OCCCn1c(CCNC(=O)C2CCCCC2)nc2ccccc21`, with 61%; and `Cc1cc(CN2CCN(c3ccc(F)cc3)CC2)cs1`, with 69%.
For `CCOC(=O)C1=C(CN2CCCCC2)NC(=O)NC1c1ccc(OC)cc1` (configuration not stated), the survival is 84%.
For the compound `Cc1ccc(-c2cc3c(N4CCN(c5cc(C)ccc5C)CC4)nccn3n2)cc1`, the survival was 68%.
Turning to `Cc1cc(N2CCN(C)CC2)nc2ccc(NC(=O)c3ccc(C(C)(C)C)cc3)cc12`, the survival is -3% (active).
Then `Cc1cccc(NC(=O)NCCOCCn2c(=O)oc3ccccc32)c1C`, with 99%; and `CCc1nnc(SC(CC)C(=O)Nc2ccc(OC)c(Cl)c2)c2cc3occc3n12` (configuration not stated), with 72%.
Take `Cc1ccc(Cl)cc1N1CCN(C(=O)c2ccc3nc(N4CCC(C)CC4)sc3c2)CC1`: the survival was 29% (active).
For the compound `COc1cccc(CNC(=O)C2CCN(c3ncnc4c3nc3n4CCCCC3)CC2)c1`, the survival is 86%.
With `Cc1ccccc1NS(=O)(=O)c1ccc(Br)s1`, the survival is 109%.
As to `CC(C)NC(=O)CSc1nc2ccccc2n1CC(=O)NC(C)C`, the survival is 96%.
Then `COc1ccc2oc(=O)c(-c3nc(-c4ccc(C)c(C)c4)cs3)cc2c1`, with 91%; and `Cc1ccc(CNC(=O)c2nnc(Cc3ccc(Cl)cc3)o2)cc1`, with 99%.
To `COc1cc(OC)c(Nc2c3c(nc4nc(-c5cccs5)nn24)CCCC3)cc1Cl` belongs 89%; to `O=C(CC(c1ccccc1)c1ccccc1)N1CCN(Cc2ccc3c(c2)OCO3)CC1`, 67%.
As for `Cc1ccc(OCC(=O)Nc2ccc(-c3nc4ccccc4o3)cc2)c(C)c1`, the survival was 63%.
For `COC(=O)c1c(Oc2ccc(Br)cc2)nnc(-c2ccccc2)c1-c1ccccc1`, the survival was 85%.
In the case of `CCN1C(=O)C2(c3ccccc31)c1c(oc3ccc(C)cc3c1=O)C(=O)N2CCCOC(C)C` (configuration not stated), the survival is 49%.
In the case of `Cc1ccc(-c2c(C(=O)NCCc3ccc(Cl)cc3)oc(=O)c3ccccc23)cc1`, the survival was 51%.
As for `CCOc1ccccc1C(=O)Nc1cc(-c2nc3cccnc3s2)ccc1C`, the survival was 37% (active).
In the case of `COc1ccc(S(=O)(=O)N(CC(=O)NCCSCc2ccccc2)c2ccc(C)cc2)cc1`, the survival was 54%.
For the compound `O=C(NCc1ccco1)c1ccc2c(c1)N(Cc1ccccc1F)C(=O)c1ccccc1S2=O` (configuration not stated), the survival was 90%.
To `CCOC(=O)c1ccc(N2C(=O)c3n[nH]c(-c4cccs4)c3C2c2ccc(C(C)C)cc2)cc1` (configuration not stated) belongs 104%; to `O=C(NC1CCS(=O)(=O)C1)Sc1ccccc1` (configuration not stated), 96%; to `CC1(C)CC2CC(C)(CN2C(=O)c2cc(-c3ccccc3)on2)C1` (configuration not stated), 99%.
Turning to `CCCNC(=O)N1[C@H](c2cccs2)[C@@H](C)C(=O)[C@@H](C)[C@@H]1c1cccs1`, the survival is 107%.
To `CC(C)Oc1ccc(CNC(=O)c2ccc(CS(=O)Cc3ccccc3Cl)o2)cc1` (configuration not stated) belongs 109%; to `COc1ccccc1-n1c(SCC(=O)Nc2ccc(C)cc2)nc(O)cc1=O`, 61%; to `Cc1ccc(S(=O)(=O)c2nc(-c3ccco3)oc2SC(C)c2ccccc2)cc1` (configuration not stated), 45% (active).
To `CCOc1ccc(-c2cn3c(n2)sc2cc(C(=O)NCCCN4CCCCC4)ccc23)cc1` belongs -1% (active); to `CCc1ccc(-c2cn3c(n2)sc2cc(C(=O)NC4CCCCCC4)ccc23)cc1`, 79%; to `Cc1ccc(CN2CCCn3nc(C(=O)NC(C)C)cc3C2=O)cc1`, 0% (active).
To `COc1ccc(C2=C(C)C(N3CCC(C(=O)NCc4ccc(C)o4)CC3)=NS2(=O)=O)cc1` belongs 74%.
For `COc1cc(OC)c(C2Nc3c(C)cccc3-c3cc(C)nn32)cc1OC` (configuration not stated), the survival was 184%.
Then `CCc1ccc(-c2cc(C)no2)cc1S(=O)(=O)Nc1ccc(Cl)cc1`, with 68%; and `CC(=O)N1C(Nc2ccc(C)cc2)CCN1c1ccccc1` (configuration not stated), with 81%; and `CCC1CN(C(=O)N2CCC(C(=O)Nc3ccccc3F)CC2)c2ccccc2O1` (configuration not stated), with 74%.
Then `CCOC(=O)c1c(-c2ccc(OC)cc2)oc2ccc(OCc3ccccc3C)cc12`, with 51%.
To `O=C1C2C3c4ccccc4C(c4ccccc43)C2C(=O)N1C(CO)(CO)CO` (configuration not stated) belongs 102%; to `COCCCNC(=O)CSc1nc2cc3c(cc2c(=O)n1CCCC(=O)NCc1ccc(OC)cc1)OCO3`, 83%; to `CCN1C2OC(C3OC4C(O3)N(CC)S(=O)(=O)N4CC)OC2N(CC)S1(=O)=O` (configuration not stated), 73%.
`COc1ccc(OCC(=O)N2CCc3ccccc3C2)cc1`: the survival is 80%.
For the compound `COc1cc2ccccc2cc1C(=O)Nc1ccc(Cl)c(-c2nc3ccccc3o2)c1`, the survival was 40% (active).
Then `CCOC(=O)Nc1cccc(C(=O)O)c1`, with 71%; and `O=C1CC(c2ccccc2)Cc2[nH]c(=O)c(C(=O)Nc3ccc(OC(F)(F)F)cc3)cc21` (configuration not stated), with 163%; and `O=C(Nc1ccccc1)N(Cc1c[nH]c2ccccc12)C1CCCCCC1`, with 52%.
For `Cc1cccc(NC(=O)CSc2ccc(-c3sc(-c4ccccc4)nc3C)nn2)c1C`, the survival was 33%.
Then `Cc1cccc(N2CCN(S(=O)(=O)c3ccc4c(c3)CC(=O)N4C)CC2)c1C`, with 129%; and `N#Cc1nc(-c2ccc(COc3ccc(Cl)cc3)o2)oc1N1CCN(c2ccccc2)CC1`, with 64%; and `CCOc1ccc(C(=O)Nc2nnc(S(=O)(=O)Nc3ccccc3)s2)cc1`, with 34% (active).
To `COc1cccc(NC(=O)Cn2cc(C(=O)c3ccc(F)cc3)c(=O)c3cc(OC)ccc32)c1` belongs 92%; to `Cc1csc2nc(COC(=O)c3ccc(NC(=O)C(C)Oc4ccccc4)cc3)cc(=O)n12` (configuration not stated), 134%; to `CC1CCc2c(sc(NC(=O)CCCOc3ccccc3)c2C(N)=O)C1` (configuration not stated), 78%.
To `CC(=O)OC(COCc1ccccc1)Cn1cnc2ccccc21` (configuration not stated) belongs 69%.
